# Results as given in paper PMC7862700, “An all-to-all approach to the identification of sequence-specific readers for epigenetic DNA modifications on cytosine”.
# Legend:
# Test in all cases: DAPPL (digital affinity profiling via proximity ligation, sequencing); 10 mM Tris-HCl pH 7.5, 50 mM NaCl, 1 mM DTT, 4% glycerol, room temperature, 30 min; GST-TFs on glutathione beads, 16-mer random dsDNA library, 0.1% formaldehyde crosslink after washing; high values mean tight binding
# Conditions in all cases: protein: recombinant; tags: N-terminal GST; dsDNA, one strand shown
# ELK1 = target: T1, ELK1 (Homo sapiens, UniProt P19419 1-428)
# T1 sequence: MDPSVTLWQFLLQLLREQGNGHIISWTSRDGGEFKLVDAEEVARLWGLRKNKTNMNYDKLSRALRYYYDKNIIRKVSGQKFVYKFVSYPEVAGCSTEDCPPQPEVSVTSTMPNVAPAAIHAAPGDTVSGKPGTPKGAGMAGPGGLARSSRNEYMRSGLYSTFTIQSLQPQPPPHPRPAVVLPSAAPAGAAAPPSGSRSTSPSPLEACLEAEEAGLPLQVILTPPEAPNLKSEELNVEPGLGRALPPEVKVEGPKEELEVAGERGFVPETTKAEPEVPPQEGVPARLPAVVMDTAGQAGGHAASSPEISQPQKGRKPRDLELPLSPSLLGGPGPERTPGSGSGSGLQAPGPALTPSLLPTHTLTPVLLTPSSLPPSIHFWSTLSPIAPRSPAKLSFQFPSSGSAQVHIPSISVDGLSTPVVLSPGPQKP
# Summary of the method: (§1)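 Beads coated with glutathione captured GST-fused human transcription factors that had been expressed in yeast, and the factors were then given DNA barcodes and pooled with a tag-only sample. The pools were incubated with 200 nmole of a random double-stranded 16-mer DNA library in Tris/NaCl/DTT/glycerol buffer for 30 min at room temperature, washed, crosslinked with 0.1% formaldehyde and proximity-ligated with BsaI/T4 ligase at 37 °C for 1 h. PCR amplification and Illumina NextSeq500 sequencing came last. Binding signal is each hexamer's read frequency for a factor divided by its frequency for the tag-only sample.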
# GABPA = target: T2, GABPA (Homo sapiens, UniProt Q06546 1-454)
# T2 sequence: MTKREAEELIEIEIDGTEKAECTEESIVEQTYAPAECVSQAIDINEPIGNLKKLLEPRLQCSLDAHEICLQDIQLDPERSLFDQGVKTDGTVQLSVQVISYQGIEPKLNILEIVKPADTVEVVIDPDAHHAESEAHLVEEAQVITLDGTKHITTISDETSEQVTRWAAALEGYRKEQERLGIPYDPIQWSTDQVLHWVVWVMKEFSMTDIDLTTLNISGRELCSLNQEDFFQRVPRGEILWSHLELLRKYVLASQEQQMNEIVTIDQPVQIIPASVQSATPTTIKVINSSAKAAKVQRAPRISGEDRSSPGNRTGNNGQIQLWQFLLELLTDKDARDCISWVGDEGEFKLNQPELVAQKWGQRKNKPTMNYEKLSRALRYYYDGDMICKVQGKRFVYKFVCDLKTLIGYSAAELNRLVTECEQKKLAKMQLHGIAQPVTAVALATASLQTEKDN
# Summary of the method: as §1
# EHF = target: T3, EHF (Homo sapiens, UniProt Q9NZC4 1-300)
# T3 sequence: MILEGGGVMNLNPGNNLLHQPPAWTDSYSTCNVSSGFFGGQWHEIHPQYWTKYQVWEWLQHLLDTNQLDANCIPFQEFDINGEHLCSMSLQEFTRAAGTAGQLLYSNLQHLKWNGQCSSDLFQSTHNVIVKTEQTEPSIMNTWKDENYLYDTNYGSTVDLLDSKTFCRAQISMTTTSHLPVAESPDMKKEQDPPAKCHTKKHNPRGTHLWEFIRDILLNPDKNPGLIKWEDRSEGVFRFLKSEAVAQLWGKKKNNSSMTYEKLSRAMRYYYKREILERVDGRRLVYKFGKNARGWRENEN
# Summary of the method: as §1
# ELK3 = target: T4, ELK3 (Homo sapiens, UniProt P41970 1-407)
# T4 sequence: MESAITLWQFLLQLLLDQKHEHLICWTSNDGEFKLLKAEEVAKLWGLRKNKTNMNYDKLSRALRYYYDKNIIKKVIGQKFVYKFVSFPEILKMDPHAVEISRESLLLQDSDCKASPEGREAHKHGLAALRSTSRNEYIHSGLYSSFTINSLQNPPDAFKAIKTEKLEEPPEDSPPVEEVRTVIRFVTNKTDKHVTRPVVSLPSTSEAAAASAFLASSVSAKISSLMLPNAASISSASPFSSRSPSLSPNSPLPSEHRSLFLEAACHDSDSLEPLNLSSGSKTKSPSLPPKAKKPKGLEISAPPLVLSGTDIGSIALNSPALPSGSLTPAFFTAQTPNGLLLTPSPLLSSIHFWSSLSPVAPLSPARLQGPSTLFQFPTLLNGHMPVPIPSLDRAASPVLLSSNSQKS
# Summary of the method: as §1
# ETV5 = ETV5 (Homo sapiens, UniProt P41161 1-510)
# Summary of the method: as §1
# SPIC = target: T5, SPIC (Homo sapiens, UniProt Q8N5J4 1-248)
# T5 sequence: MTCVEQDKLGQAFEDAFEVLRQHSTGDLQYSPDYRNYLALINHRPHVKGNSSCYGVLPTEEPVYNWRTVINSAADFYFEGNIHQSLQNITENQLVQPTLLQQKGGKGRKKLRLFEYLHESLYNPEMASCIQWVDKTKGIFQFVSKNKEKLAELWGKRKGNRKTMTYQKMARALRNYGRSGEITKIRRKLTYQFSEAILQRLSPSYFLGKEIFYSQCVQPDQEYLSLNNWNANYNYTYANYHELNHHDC
# Summary of the method: as §1
# ELK4 = target: T6, ELK4 (Homo sapiens, UniProt P28324-2 1-405)
# T6 sequence: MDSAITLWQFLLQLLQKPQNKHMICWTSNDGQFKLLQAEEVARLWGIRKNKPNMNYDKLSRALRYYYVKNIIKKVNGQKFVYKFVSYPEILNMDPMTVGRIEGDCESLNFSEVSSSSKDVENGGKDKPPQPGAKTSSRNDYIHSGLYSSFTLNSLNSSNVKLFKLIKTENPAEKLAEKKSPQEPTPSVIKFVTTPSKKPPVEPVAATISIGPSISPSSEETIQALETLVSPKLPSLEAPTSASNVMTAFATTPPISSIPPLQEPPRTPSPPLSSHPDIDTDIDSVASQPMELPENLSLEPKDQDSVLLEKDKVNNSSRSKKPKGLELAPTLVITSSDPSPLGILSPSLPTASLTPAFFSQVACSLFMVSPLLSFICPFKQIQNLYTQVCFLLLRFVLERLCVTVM
# Summary of the method: as §1
# ELF3 = target: T7, ELF3 (Homo sapiens, UniProt P78545 1-371)
# T7 sequence: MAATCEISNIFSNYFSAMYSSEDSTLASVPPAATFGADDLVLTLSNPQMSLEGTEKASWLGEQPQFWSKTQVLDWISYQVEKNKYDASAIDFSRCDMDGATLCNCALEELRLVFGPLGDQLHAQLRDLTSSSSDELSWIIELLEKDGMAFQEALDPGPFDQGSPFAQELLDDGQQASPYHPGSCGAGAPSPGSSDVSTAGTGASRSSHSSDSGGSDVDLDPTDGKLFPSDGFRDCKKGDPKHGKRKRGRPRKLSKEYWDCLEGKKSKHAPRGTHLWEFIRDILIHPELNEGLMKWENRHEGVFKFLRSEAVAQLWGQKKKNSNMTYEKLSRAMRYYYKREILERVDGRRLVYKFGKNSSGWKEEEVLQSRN
# Summary of the method: as §1
# ETV1 = ETV1 (Homo sapiens, UniProt P50549 1-477)
# Summary of the method: as §1
# ERF = target: T8, ERF (Homo sapiens, UniProt P50548 1-548)
# T8 sequence: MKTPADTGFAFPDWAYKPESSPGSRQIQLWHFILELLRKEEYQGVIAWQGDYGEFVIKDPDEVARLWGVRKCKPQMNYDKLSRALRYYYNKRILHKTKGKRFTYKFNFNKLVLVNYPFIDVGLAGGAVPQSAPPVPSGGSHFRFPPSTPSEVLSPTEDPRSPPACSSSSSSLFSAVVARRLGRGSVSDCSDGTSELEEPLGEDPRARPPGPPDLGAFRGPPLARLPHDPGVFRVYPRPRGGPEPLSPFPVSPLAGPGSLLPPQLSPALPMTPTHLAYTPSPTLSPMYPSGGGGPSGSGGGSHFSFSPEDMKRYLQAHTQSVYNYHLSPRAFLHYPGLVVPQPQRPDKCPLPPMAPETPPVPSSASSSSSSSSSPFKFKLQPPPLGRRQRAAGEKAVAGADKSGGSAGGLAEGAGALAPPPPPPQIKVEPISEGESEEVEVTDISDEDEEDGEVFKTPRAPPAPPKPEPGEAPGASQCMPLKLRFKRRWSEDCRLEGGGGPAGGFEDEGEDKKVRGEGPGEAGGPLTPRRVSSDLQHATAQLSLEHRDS
# Summary of the method: as §1
# ETS2 = target: T9, ETS2 (Homo sapiens, UniProt P15036 1-469)
# T9 sequence: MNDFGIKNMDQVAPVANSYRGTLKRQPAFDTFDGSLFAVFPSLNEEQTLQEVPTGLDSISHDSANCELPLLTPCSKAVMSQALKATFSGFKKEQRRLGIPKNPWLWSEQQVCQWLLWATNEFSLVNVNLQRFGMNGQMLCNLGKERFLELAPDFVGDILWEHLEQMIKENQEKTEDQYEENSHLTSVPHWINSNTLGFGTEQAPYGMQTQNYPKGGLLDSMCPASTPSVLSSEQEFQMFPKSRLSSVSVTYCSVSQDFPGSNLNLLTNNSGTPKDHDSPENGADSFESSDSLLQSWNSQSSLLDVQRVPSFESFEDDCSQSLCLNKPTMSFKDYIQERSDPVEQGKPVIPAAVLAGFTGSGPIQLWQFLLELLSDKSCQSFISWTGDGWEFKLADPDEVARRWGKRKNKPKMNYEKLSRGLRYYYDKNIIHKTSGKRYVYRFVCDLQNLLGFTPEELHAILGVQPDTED
# Summary of the method: as §1
# SPDEF = target: T10, SPDEF (Homo sapiens, UniProt O95238 1-335)
# T10 sequence: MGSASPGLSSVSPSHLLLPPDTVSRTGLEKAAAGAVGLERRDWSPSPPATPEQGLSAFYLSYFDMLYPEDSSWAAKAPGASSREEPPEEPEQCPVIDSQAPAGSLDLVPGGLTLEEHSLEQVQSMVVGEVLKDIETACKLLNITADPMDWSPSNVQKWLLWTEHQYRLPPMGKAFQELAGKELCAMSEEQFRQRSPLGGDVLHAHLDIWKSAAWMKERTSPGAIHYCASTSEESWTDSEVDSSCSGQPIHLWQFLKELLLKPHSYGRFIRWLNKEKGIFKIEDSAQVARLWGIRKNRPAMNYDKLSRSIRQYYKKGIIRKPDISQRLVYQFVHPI
# Summary of the method: as §1
# Sequence of ETV1 (P50549 whole entry): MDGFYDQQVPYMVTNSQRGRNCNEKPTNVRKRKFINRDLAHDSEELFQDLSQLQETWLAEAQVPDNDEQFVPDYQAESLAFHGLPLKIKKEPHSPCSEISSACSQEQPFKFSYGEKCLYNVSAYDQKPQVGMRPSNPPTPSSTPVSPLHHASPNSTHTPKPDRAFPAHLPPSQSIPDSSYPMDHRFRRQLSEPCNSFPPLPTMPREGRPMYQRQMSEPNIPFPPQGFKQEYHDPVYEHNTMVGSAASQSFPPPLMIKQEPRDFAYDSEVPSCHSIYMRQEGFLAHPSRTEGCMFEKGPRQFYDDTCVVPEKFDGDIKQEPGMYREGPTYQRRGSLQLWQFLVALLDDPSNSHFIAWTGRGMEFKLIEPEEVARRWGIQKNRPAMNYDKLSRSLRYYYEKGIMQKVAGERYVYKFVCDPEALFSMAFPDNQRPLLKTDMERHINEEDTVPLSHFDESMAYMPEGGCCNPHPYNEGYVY
# Sequence of ETV5 (P41161 whole entry): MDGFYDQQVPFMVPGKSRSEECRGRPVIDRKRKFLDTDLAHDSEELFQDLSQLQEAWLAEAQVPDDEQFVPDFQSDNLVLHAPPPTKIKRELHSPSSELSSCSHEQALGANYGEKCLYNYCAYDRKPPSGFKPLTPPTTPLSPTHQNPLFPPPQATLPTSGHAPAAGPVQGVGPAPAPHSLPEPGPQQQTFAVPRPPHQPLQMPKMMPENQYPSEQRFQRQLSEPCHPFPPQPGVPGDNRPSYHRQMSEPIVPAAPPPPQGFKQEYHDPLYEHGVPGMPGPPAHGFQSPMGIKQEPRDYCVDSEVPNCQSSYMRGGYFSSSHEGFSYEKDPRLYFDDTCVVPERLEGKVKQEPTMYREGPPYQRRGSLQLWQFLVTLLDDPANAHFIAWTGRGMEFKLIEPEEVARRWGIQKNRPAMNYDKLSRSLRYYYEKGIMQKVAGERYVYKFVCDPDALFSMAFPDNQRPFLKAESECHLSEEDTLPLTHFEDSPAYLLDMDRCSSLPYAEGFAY
sequence,measurement,setting,value
AGCCAC,binding signal,ELK1,"1.04 fold enrichment (6-mer frequency, TF over GST control)"
same,binding signal,GABPA,"1.01 fold enrichment (6-mer frequency, TF over GST control)"
same,binding signal,EHF,"1.05 fold enrichment (6-mer frequency, TF over GST control)"
same,binding signal,ELK3,"1.11 fold enrichment (6-mer frequency, TF over GST control)"
same,binding signal,ETV5,"1.01 fold enrichment (6-mer frequency, TF over GST control)"
same,binding signal,SPIC,"1.03 fold enrichment (6-mer frequency, TF over GST control)"
same,binding signal,ELK4,"1.03 fold enrichment (6-mer frequency, TF over GST control)"
same,binding signal,ELF3,"1.06 fold enrichment (6-mer frequency, TF over GST control)"
same,binding signal,ETV1,"1.04 fold enrichment (6-mer frequency, TF over GST control)"
same,binding signal,ERF,"1.01 fold enrichment (6-mer frequency, TF over GST control)"
same,binding signal,ETS2,"1.05 fold enrichment (6-mer frequency, TF over GST control)"
same,binding signal,SPDEF,"1.05 fold enrichment (6-mer frequency, TF over GST control)"
